Measured values from the supplement of paper PMC4709259.
Counter-ions that a name gives are not always drawn. ± gives the standard deviation.

Legend:
Jurkat [1] = assay: mean cell size (FSC-A) relative to DMSO control (fraction of control); higher = larger cells; settings: 48 h
How it was run: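 Jurkat cells at 600 cells/µl were incubated for 1 h and then treated for 48h with the Enzo Screen-Well FDA Approved Drug Library v2.0 at 25µM, with DMSO at 0.9% (v/v) final. Compounds that reduced counts below 20% of controls were retested in 10-fold dilutions down to 25nM. Cell count and mean cell size, taken as forward scatter area, were measured by flow cytometry relative to solvent-only controls. Each plate carried 6-12 controls, and values are means of 3 biological replicates.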

Jurkat [2] = assay: cell count relative to DMSO control (fraction of control); higher = more cells (less growth inhibition); settings: 48 h

Row | SMILES | mean cell size (Jurkat [1]) | cell count (Jurkat [2])
1 | CC(C)(C)NC[C@H](O)COc1nsnc1N1CCOCC1 [(S)-Timolol Maleate] (concentration: 25 µM) | 0.963 ± 0.034 | 0.967 ± 0.15
2 | Cc1ccc(NC(=O)c2ccc(CN3CCN(C)CC3)cc2)cc1Nc1nccc(-c2cccnc2)n1 [Imatinib Mesylate] (concentration: 25 µM) | 0.968 ± 0.032 | 0.589 ± 0.07
3 | CCc1cccc2c3c([nH]c12)C(CC)(CC(=O)O)OCC3 (stereo not drawn) [Etodolac] (concentration: 25 µM) | 1.08 ± 0.042 | 0.947 ± 0.018
4 | CN(C)CCC[C@@]1(c2ccc(F)cc2)OCc2cc(C#N)ccc21 [Escitalopram] (concentration: 25 µM) | 1.06 ± 0.039 | 0.382 ± 0.085
5 | C[C@@H](CN1CC(=O)NC(=O)C1)N1CC(=O)NC(=O)C1 [Dexrazoxane] (concentration: 25 µM) | 0.9682 ± 0.0057 | 0.411 ± 0.11
6 | CN1CCN(C2=Nc3cc(Cl)ccc3Nc3ccccc32)CC1 [Clozapine] (concentration: 25 µM) | 0.966 ± 0.025 | 0.494 ± 0.17
7 | Cc1ccc(O)c([C@H](CCN(C(C)C)C(C)C)c2ccccc2)c1 [Tolterodine Tartrate] (concentration: 25 µM) | 0.935 ± 0.022 | 1.14 ± 0.059
8 | CC1=C(CC(=O)O)c2cc(F)ccc2/C1=C\c1ccc([S+](C)[O-])cc1 (stereo not drawn) [Sulindac] (concentration: 25 µM) | 0.988 ± 0.019 | 0.782 ± 0.083
9 | CO[C@H]1/C=C/O[C@@]2(C)Oc3c(C)c(O)c4c(O)c(c(/C=N/N5CCN(C)CC5)c(O)c4c3C2=O)NC(=O)/C(C)=C\C=C\[C@H](C)[C@H](O)[C@@H](C)[C@@H](O)[C@@H](C)[C@H](OC(C)=O)[C@@H]1C [Rifampin (Rifampicin)] (concentration: 25 µM) | 0.964 ± 0.0034 | 0.765 ± 0.035
